ALR H2O2 inh = inhibitors of human ALR sulfhydryl oxidase, primary screen, biochemical, H2O2 detection, HRP-luminol luminescence, single point; inhibition, % (test concentration not listed); actives 3.8% (n = 290,000); AID 485317, 2010; FAD-linked sulfhydryl oxidase ALR (Homo sapiens), P55789; purified ALR, DTT oxidation;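 active = mean replicate inhibition above about 79%, with every replicate also reaching it, limit read from the data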
PREPL inhibitor = PREPL enzyme inhibitors, primary screen, biochemical, fluorescence polarization; Prolyl endopeptidase-like (Homo sapiens), Q4J6C6; recombinant PREPL, fluorescence polarization activity-based probe; inhibition, % at 5.96 µM; actives 0.68% (n = 320,000); in the data active = inhibition above about 43%;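 note: 0% = enzyme with DMSO and 100% = wells lacking enzyme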
AI-2 QS mod = Vibrio harveyi AI-2 quorum sensing modulators, primary screen, JMH597 strain, luminescence/OD600 ratio; Vibrio harveyi JMH597 AI-2 luminescence/OD600 ratio, 9 h; active compounds read low; strain lacks LuxN and CqsS sensors; 0 = neutral-control median; activity change, % at 7.5 µM; actives 0.4% (n = 300,000); in the data active = activity change below about -75%, passing the limit was not always enough;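 note: luminescence divided by OD600 gain over 9 h not by final OD600 alone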
CHT PAM = CHT positive allosteric modulators, primary screen, cell-based, membrane potential dye, choline EC20. High affinity choline transporter 1 (Homo sapiens), Q9GZV3. CHT-expressing cells; active compounds read high; LV-AA mutant CHT in HEK293 cells. B-score at 10 µM. actives 0.49% (n = 310,000). AID 488977, 2010;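 active = initial fluorescence not abnormally high and integrated response B-score, plate-corrected, over 3 SD above library mean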
Target sequence (Q9GZV3 whole entry, looked up): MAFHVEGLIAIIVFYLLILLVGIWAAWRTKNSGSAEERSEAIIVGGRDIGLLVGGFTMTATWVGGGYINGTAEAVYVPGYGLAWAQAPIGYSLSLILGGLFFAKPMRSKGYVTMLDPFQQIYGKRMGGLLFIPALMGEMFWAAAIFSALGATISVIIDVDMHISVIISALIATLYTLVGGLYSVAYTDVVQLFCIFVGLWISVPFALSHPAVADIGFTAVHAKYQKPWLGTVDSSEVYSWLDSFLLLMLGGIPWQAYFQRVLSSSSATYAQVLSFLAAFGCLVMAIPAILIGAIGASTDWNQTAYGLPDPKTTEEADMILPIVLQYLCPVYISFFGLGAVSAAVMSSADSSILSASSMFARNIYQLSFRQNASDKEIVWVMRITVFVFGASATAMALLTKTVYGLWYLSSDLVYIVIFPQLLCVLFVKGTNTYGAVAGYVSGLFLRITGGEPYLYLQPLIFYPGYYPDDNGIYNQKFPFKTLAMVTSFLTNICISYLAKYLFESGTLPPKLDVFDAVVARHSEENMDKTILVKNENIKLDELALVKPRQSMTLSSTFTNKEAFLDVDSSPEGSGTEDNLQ
CHT block = inhibitors of human choline transporter CHT; CHT-expressing cells, membrane potential dye, choline response; active compounds read low; B-score at 10 µM; actives 0.86% (n = 310,000); AID 488975, 2010;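 active = B-score over 3 SD under the library average, and starting fluorescence ratio not unusually high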;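 note: choline stimulus applied at its EC90 after an EC20 pre-addition; B-score computed on integrated fluorescence ratio after choline addition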
* marks the source's active call; other numbers are inactive results; i = inactive; nt = no result shown; + = active, no number. The list is not random: actives were taken first. Their share in the collection is about 5%.

SMILES	ALR H2O2 inh	PREPL inhibitor	AI-2 QS mod	CHT PAM	CHT block
O=C(COC(=O)c1c(F)cccc1Cl)NCC1CCCCC1	nt	24.3	nt	nt	nt
COc1cc(OC)c2ccc(=O)oc2c1C(CCN1CCCCC1)c1ccc(N(C)C)cc1 (centres undefined)	98.6*	11.8	32.7	i	i
O=C(CNC(=S)N(CCCN1CCOCC1)Cc1cccs1)N1CCCCCC1	-2.3	6.9	35.7	i	i
Cc1ccc(S(=O)(=O)NN2C(=O)c3ccccc3NC2c2ccco2)cc1 (centres undefined)	-1.2	6.1	14.1	i	i
COC(=O)Nc1ccc(SCC(=O)c2ccccc2)cc1	99.1*	-6.6	-11.1	i	i
O=C(O)c1ccc(N/N=C/C2=Cc3ccccc3OC2)cc1	98.5*	29.3	-91.2*	i	i
CCC(C)NC(=O)c1ccc2c(SCC(=O)O)c3c(nc2c1)CCCC3 (centres undefined)	97.4*	2.3	14.4	i	i
CC(=O)c1ccc(N(CC(=O)NC2CCCCC2)C(=O)CNC(=O)c2ccco2)cc1	-2.5	2.2	13.5	i	i
CCc1c(O)nc(SCC(=O)N2CCOCC2)n(-c2ccccc2)c1=O	96.1*	7.3	19.3	i	i
O=C(NC(=S)Nc1ccccc1[N+](=O)[O-])c1ccco1	94.9*	-1.0	4.6	i	i
Cc1ccc(S(=O)(=O)N2CCN(C(=O)C3CCCC3)CC2)cc1C	8.2	10.8	5.8	i	i
CSc1ccc(-c2nc(CSCC(=O)NCCCN3CCCC3=O)c(C)o2)cc1	94.7*	7.1	21.7	i	i
COC(=O)c1ccc(CSc2nnc(CNC(=O)c3ccccc3F)o2)o1	97.0*	-2.3	-1.1	i	i
CC(C)(C)NCC(O)COc1c(F)cc(Br)cc1F (centres undefined)	-11.7	7.7	14.5	i	i
CCS(=O)(=O)c1ccc(O)c(NC(=O)/C=C/c2ccccc2)c1	67.7	3.7	-90.6*	i	i
CSc1ccccc1NC(=O)c1cc2ncc(Br)cn2n1	-2.3	23.1	21.9	i	i
CCc1ccccc1NC(=O)COC(=O)C1C2CC3OC(=O)C1C3C2 (centres undefined)	-0.8	-6.8	17.2	i	i
O=C(C1CCN(S(=O)(=O)c2cccs2)CC1)N1CCN(c2ccccc2)CC1	84.2*	-0.5	15.2	i	i
COc1cc(/C=C2\SC(=S)N(NC(=O)c3ccccc3O)C2=O)ccc1O	99.0*	-156.9	36.9	i	i
Cc1ccc(Nc2c(-c3ccccc3O)nc3cnccn23)cc1	98.9*	17.6	10.5	i	i
COc1ccccc1-c1nc(SCC(=O)NCC2CCCO2)c2c(=O)n(C)c(=O)n(C)c2n1 (centres undefined)	-12.3	-0.1	17.6	i	i
COc1ccc(S(=O)(=O)Nc2c(C(=O)O)[nH]c3ccccc23)cc1OC	10.5	10.7	37.9	i	i
CCOc1ccc(S(=O)(=O)N2CCN(C(=O)C3CC3C)CC2)cc1 (centres undefined)	-1.2	-4.7	nt	nt	nt
CCCC1=C(C(=O)OCC)C(c2ccc(N(C)C)cc2)n2ncnc2N1 (centres undefined)	98.5*	7.2	10.1	i	i
COc1ccc(N2CCN(CC(=O)NCc3ccc(Cl)cc3)CC2)cc1	88.6*	-2.0	9.8	i	i
SMILES	ALR H2O2 inh	PREPL inhibitor	AI-2 QS mod	CHT PAM	CHT block
O=C(CC(SCCO)c1ccc2c(c1)OCO2)c1ccco1 (centres undefined)	97.4*	-0.2	8.5	i	i
Cc1cc(C)nc(SCCn2c(N3CCOCC3)nc3c2c(=O)[nH]c(=O)n3C)n1	-6.0	2.8	26.2	i	i
Clc1cccc(N/N=C/c2ccncc2)c1	94.8*	0.1	5.6	i	i
O=S(=O)(Nc1ccc(S(=O)(=O)Nc2ccccc2)cc1)c1ccccc1	nt	4.6	15.5	i	i
CCOC(=O)N1CCN(C(=O)CSCC(=O)Nc2nc(-c3cccs3)cs2)CC1	89.6*	18.2	9.2	i	i
Cc1cc2[nH]c(=O)c(=O)[nH]c2cc1S(=O)(=O)N1CCN(c2ccccc2)CC1	97.0*	5.1	37.5	i	i
COc1cccc(-c2nc(CS(=O)(=O)CC(=O)Nc3ccccc3Cl)c(C)o2)c1	87.5*	-9.2	10.9	i	i
CCOC(=O)N1CCN(C(=O)c2ccc(N(Cc3ccc(C)cc3)S(C)(=O)=O)cc2)CC1	-5.1	4.7	-0.1	i	i
Cn1c(SCC(=O)N/N=C/C=C\c2ccco2)nc2ccccc21	85.9*	-8.2	23.0	i	i
COc1ccc(NS(=O)(=O)c2cc(OCC(N)=O)c(C)cc2Cl)cc1	-12.7	10.5	9.7	i	i
COc1ccc(NC(=O)n2ncc3c(C)cccc32)cc1	nt	11.7	10.6	i	i
Cc1cc(C)c(S(=O)(=O)NCCOc2ccccc2)c(C)c1-n1cnnn1	2.6	7.7	13.2	i	i
COc1ccc(N(CC(=O)NCCSCc2ccccc2Cl)S(C)(=O)=O)cc1Cl	-1.6	-8.9	16.5	i	i
COc1cc(C(=O)NNc2nc3cc4c(cc3s2)OCO4)cc(OC)c1OC	99.2*	21.4	24.6	i	i
Cc1ccc(NC2=CC(=O)CC(c3ccco3)C2)c(N)c1 (centres undefined)	97.9*	4.3	9.6	i	i
Cc1ccc(S(=O)(=O)CCC(=O)OCC(=O)NCC(=O)Nc2c(C)cc(C)cc2C)cc1	1.1	1.8	15.2	i	i
CC(=O)C1=C(O)C(=O)N(c2ccc(O)cc2)C1c1ccc([N+](=O)[O-])cc1 (centres undefined)	81.8*	7.2	11.7	i	i
Cc1cccc(/C=N/NC(=O)c2ccc(F)cc2)n1	-0.8	0.6	19.7	i	i
COc1ccc(CCNC(=O)C2CCCN(S(C)(=O)=O)C2)cc1OC (centres undefined)	4.1	-2.8	-291.5*	i	i
CCCCn1c(N)c(N(Cc2ccccc2OC)C(=O)CCC(C)C)c(=O)[nH]c1=O	2.0	-2.1	44.0	i	i
S=c1[nH]nc(COc2ccccc2)n1/N=C/c1ccc(Br)s1	95.1*	-5.0	31.2	i	i
O=C(CN1C(=O)C2CCCCC2C1=O)Nc1cc(C(F)(F)F)ccc1N1CCCC1 (centres undefined)	48.5	6.3	7.1	i	i
COc1cc(F)c(C(=O)NC(C)(C)CO)cc1OC	-11.8	19.4	13.8	i	i
Fc1ccc(NC(=S)N2CCCc3ccccc32)cc1	88.9*	17.7	2.5	i	i
COc1cccc(-c2nc(CS(=O)(=O)CC(=O)Nc3ccccc3Br)c(C)o2)c1	93.7*	-7.2	8.9	i	i
Cn1cccc1CC(=O)NNC(=S)NC(=O)c1ccc(F)cc1	94.8*	-2.8	23.7	i	i
CC(C)C1=CC(=Nc2ccc(S(N)(=O)=O)cc2)C=C(C(C)C)C1=O	98.8*	nt	8.2	i	i
CCSC1(SCC)N=C(N)C2(C#N)C(c3ccccc3)NC3=C(CCC3)C12C#N (centres undefined)	95.6*	4.2	17.7	i	i

Screens deposited in PubChem by several laboratories.
